Measurements taken from PubChem BioAssay AID463193 (University of Pittsburgh Molecular Library Screening Center, 2010).
In all, about 190,000 compounds went through this assay and about 1,900 (1%) were called active.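 Rule for the calls: active = percentage of spot-positive cells more than 3 SD above its plate mean, without a fluorescence outlier flag or 80% toxicity; inconclusive = no clear call, values can overlap the other calls; inactive = the rest.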 The list comes from a sample in which actives are over-represented; it also holds similar structures and randomly drawn compounds.

test: GFP-LC3 puncta formation changes – imaging, high-content, MEF GFP-LC3, primary screen (AID 463193); conditions: autophagy, at 10 µM; % cells with GFP-LC3 spots: stronger effect = higher value; toxicity: measured here: cell loss, nuclei count;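 for % cells with GFP-LC3 spots: spot-positive cell cutoff set from DMSO-treated cells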;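 for toxicity: cell loss after 18 h compound exposure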

Row | SMILES | % cells with GFP-LC3 spots | toxicity [%]
1 | CC(C)NC(=O)NCCCCCCS(C)=O (stereo unspecified) | 22.5% (inactive) | 23.6
2 | CCOC(=O)/C(C#N)=C/c1cn(CCC(=O)O)nc1-c1ccc(Br)cc1 | 0.855% (inactive) | -6.28
3 | COc1cc(OC)c(C(=O)Nc2ccccc2-c2ccccc2)cc1OC | 7.38% (inactive) | -2.46
4 | CCCOc1ccc(NC(=O)C2CCCNC2=O)cc1 (stereo unspecified) | 12.2% (inactive) | -1.43
5 | CCN(CC)CCCNC(=O)c1ccc2c(=O)n(Cc3ccc4c(c3)OCO4)c(=S)[nH]c2c1 | 0.744% (inactive) | 5.92
6 | CCN1CCN(C(=O)c2ccc(CN(c3ccc(C)c(C)c3)S(C)(=O)=O)cc2)CC1 | 5.04% (inactive) | -26.7
7 | Cc1ccc(/C=C/C(=O)Nc2ccc([N+](=O)[O-])c(NC(=O)/C=C/c3ccc(C)o3)c2)o1 | 55.6% (active) | 0.679
8 | O=C(NCC(=O)N(CC1CCCO1)C(C(=O)NC1CCCCC1)c1ccccc1)c1ccco1 (stereo unspecified) | 0.515% (inactive) | -9.95
9 | COc1ccc2c(c1)CCc1c(C(=O)N3CCc4ccccc4C3)noc1-2 | 1.3% (inactive) | 5.85
10 | CCCN(CCC)C(=S)Nc1cc(C(=O)OC)ccc1C(=O)OC | 12.3% (inactive) | -2.2
11 | COc1ccc(NC(=O)CN(C)CC(=O)Nc2cccc(C(F)(F)F)c2)cc1 | 2.37% (inactive) | 1.34
12 | Cc1ccc(/C([O-])=C(/C(=S)NCc2ccco2)[n+]2ccccc2)cc1[N+](=O)[O-] | 1.01% (inactive) | 4.63
13 | COc1cccc2cc(S(=O)(=O)c3ccc(C)cc3)/c(=N/NS(=O)(=O)c3ccc(C)cc3)oc12 | 5.62% (inactive) | 3.69
14 | CCOC(=O)C1=C(C)OC(N)=C(C#N)C1c1cncc(-c2ccc(F)cc2)c1 (stereo unspecified) | 6.18% (inactive) | 10.5
15 | Cc1ccc2nc(SCc3nnc(-c4ccccc4[N+](=O)[O-])o3)c(C#N)cc2c1 | 85.6% (active) | 21.6
16 | COc1cc(N=Cc2c(O)[nH]c3ccccc23)cc(OC)c1OC | 1.9% (inactive) | 14.8
17 | CCOC(=O)c1cc(NC(=O)c2ccc(Cl)cc2)c(=O)oc1-c1ccccc1 | 15.9% (active) | -0.561
18 | CCC(=O)c1ccc(OCC(O)CN2CC(C)OC(C)C2)cc1 (stereo unspecified) | 5.51% (inactive) | -8.47
19 | NC(=O)c1ccc(CN2CCC(Cc3ccccc3)CC2)cc1 | 4.13% (inactive) | 31.8
20 | O=[N+]([O-])/C(N=Nc1ccccc1)=N\Nc1ccccc1 | 16.1% (inactive) | 8.32
21 | CCCc1[nH]nc2c1C(c1ccc(Br)s1)C(C#N)=C(N)O2 (stereo unspecified) | 13.3% (active) | 8.15
22 | CN(C)CCNC(=O)Cc1ccc([N+](=O)[O-])cc1 | 4.19% (inactive) | 2.43

Row | SMILES | % cells with GFP-LC3 spots | toxicity [%]
23 | CCOC(=O)CSc1nc2c(sc(=S)n2CCc2ccccc2)c(=O)n1Cc1ccco1 | 25.9% (inactive) | 36.2
24 | O=C(Nc1cccc(F)c1)N1C2CCC1CC(O)(c1cccnc1)C2 (stereo unspecified) | 1.55% (inactive) | 2.7
25 | CCOC(=O)N1CCN(C(=O)CSc2nc(C)nc3c2c(=O)n(C)c(=O)n3C)CC1 | 12.3% (inactive) | 3.6
26 | CC(=O)c1ccc(Oc2cc(C)nc(-n3nc(C)cc3C)n2)cc1 | 22.7% (active) | 52.9
27 | CN(C)c1ccc(-n2cccc2/C=C2/SC(=Nc3ccc(F)cc3)NC2=O)cc1 | 93.2% (active) | -20.2
28 | C/C(Cc1ccccc1)=N\NC(=O)CNC(=O)c1cccc(Br)c1 | 6.35% (inactive) | 7.09
29 | CC(C)(C)NC(=O)NC(=O)CN1CCC(Cc2ccccc2)CC1 | 8.11% (active) | 52.4
30 | CC1(C)CC(=O)c2ccc(O)cc2O1 | 1.01% (inactive) | 7.65
31 | Cc1ccc(NC(=O)c2oc(=O)c3ccccc3c2-c2ccccc2)c(C)c1 | 6.34% (inactive) | -1.17
32 | O=C(Cc1c(F)cccc1Cl)Nc1ccc(-n2cnnn2)cc1 | 1.73% (inactive) | 5.48
33 | COc1ccc(Oc2coc3cc(OC(=O)c4cncc(Br)c4)ccc3c2=O)cc1 | 25.7% (active) | -11.8
34 | COc1ccc(Nc2cc(C)nc(-n3nc(C)cc3C)n2)cc1 | 1.92% (inactive) | 48.3
35 | CCOC(=O)c1sc(NC(=O)CSc2nc(O)c(Cc3ccccc3)c(=O)[nH]2)nc1C | 4.28% (inactive) | -1.5
36 | CCc1nc2ccccc2c(C(=O)NCc2ccc(OC)cc2)c1C | 2.64% (inactive) | -18.8
37 | CCCc1[nH]nc2c1C(c1c(C)nn(-c3ccccc3)c1Cl)C(C#N)=C(N)O2 (stereo unspecified) | 16.1% (inactive) | 24.7
38 | CCOc1ccc(Br)cc1S(=O)(=O)N1CCC(C(=O)O)CC1 | 6.06% (inactive) | 14.1
39 | Cc1nn(CC(=O)Nc2ccc(N(C)C)cc2)c(C)c1[N+](=O)[O-] | 8.73% (inactive) | -12.8
40 | CCCOc1ccc(N/C=C/C(=O)C(C)(C)C)cc1 | 0.722% (inactive) | -6.8
41 | O=C(Cc1ccccc1)NNS(=O)(=O)c1ccc([N+](=O)[O-])cc1 | 5.31% (inactive) | -4.08
42 | CCCOc1ccc(NC(=O)C2OC3OC(C)(C)OC3C3OC(C)(C)OC23)cc1 (stereo unspecified) | 19.1% (active) | -25.3
43 | Cc1ccc(SC(C)C(=O)NCc2ccc(F)cc2)cc1 (stereo unspecified) | 0.143% (inactive) | -15
